Shown are actives, neighbours in structure and some others; about 9% of the full set was active somewhere.
HP1b chromo inh: HP1-beta chromodomain-methylated histone interaction inhibition. 390,000 tested, 0.56% active. Potency, µM (series often up to 114 µM), for the others: at the highest dose activity change, negative = inhibition, actives largely listed as inhibitors. AlphaScreen HP1-beta / biotin-H3K9me3 peptide binding; also: nearly all actives have a fitted effect of over 70% in size
Target sequence (P83916 whole entry, looked up): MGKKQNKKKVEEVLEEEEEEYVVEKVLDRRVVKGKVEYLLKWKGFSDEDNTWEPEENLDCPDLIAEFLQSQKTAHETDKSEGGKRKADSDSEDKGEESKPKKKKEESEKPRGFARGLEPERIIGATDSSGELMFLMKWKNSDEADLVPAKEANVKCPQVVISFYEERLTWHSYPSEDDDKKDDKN
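Compound inhibition of the preformed complex between 50 nM HP1-beta and 50 nM biotinylated H3K9me3 peptide was read by AlphaScreen. Buffer was PBS pH 7.4 with 0.01% Tween-20. Incubations ran 30 min at room temperature, with 10 ug/mL donor/acceptor beads.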
PLK1 PBD inh: inhibitors of human PLK1 polo-box domain binding; Plk1 PBD binding of FITC phosphopeptide, fluorescence polarization; 360,000 tested, 2.8% active; AID 720504; Potency, µM, for inactives: max response, negative = inhibition, most hits filed as inhibitors; P53350; also: series mostly up to about 57 µM; % is scaled to controls: 0 for no effect and ±100 for the full control effect; nearly all actives have a fitted effect of over 65% in size
BAZ2B block: inhibitors of human BAZ2B bromodomain; 360,000 tested, 4.4% active; Potency, µM (doses to about 114 µM), for inactives: at the top dose activity change, negative = inhibition, hits mostly inhibitors; AlphaScreen BAZ2B-H3K14Ac peptide displacement; Q9UIF8; also: % is scaled to controls: 0 for no effect and ±100 for the full control effect; nearly all actives have a fitted effect of over 60% in size
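Multi-concentration screen (max 110 uM) measuring displacement of acetylated histone H3 peptide from BAZ2B by AlphaScreen, using 50 nM protein, 50 nM peptide and 10 ug/mL streptavidin donor plus Ni-chelate acceptor beads.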
G9a block: blocks human histone lysine methyltransferase G9a; Q96KQ7; G9a H3K9 monomethylation, AlphaScreen, 2 h; Potency, µM (series often up to 102 µM), for the others: at the top dose activity, negative = inhibition, most hits filed as inhibitors; 350,000 tested, 8.8% active; also: % is scaled to controls: 0 for no effect and ±100 for the full control effect; nearly all actives have a fitted effect of over 75% in size
Target sequence (Q96KQ7 913-1193 limits assumed): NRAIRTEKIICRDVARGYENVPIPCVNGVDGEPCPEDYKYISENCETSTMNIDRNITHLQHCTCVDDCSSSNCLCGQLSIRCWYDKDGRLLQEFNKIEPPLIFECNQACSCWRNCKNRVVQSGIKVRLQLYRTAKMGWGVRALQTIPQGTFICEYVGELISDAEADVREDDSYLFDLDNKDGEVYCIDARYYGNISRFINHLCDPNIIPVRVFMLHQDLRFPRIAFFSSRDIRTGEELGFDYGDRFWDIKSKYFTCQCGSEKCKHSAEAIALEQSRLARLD
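Compounds were preincubated with 20 nM G9a for 15 min, after which biotinylated H3K9 peptide (500 nM) and SAM (20 uM) started a 2 h room-temperature reaction. Monomethylated product was quantified by antibody-based AlphaScreen chemiluminescence.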
JMJD2A Tudor: inhibitors of human JMJD2A Tudor domain | 390,000 tested, 4.4% active | AID 504339 | Potency, µM (highest dose often 114 µM), inactives show at the top dose activity change, negative = inhibition, actives largely listed as inhibitors | O75164 | AlphaScreen JMJD2A-Tudor / H3K4me3 peptide binding; also: % is scaled to controls: 0 for no effect and ±100 for the full control effect; nearly all actives have a fitted effect of over 50% in size
12-LOX inh: blocks human arachidonate 12S-lipoxygenase. P18054. purified 12hLO, xylenol orange hydroperoxide absorbance. Potency, µM (highest dose often 108 µM), without a hit: at the highest dose activity change, negative = inhibition, most hits filed as inhibitors. 580,000 tested, 1.1% active; also: % is scaled to controls: 0 for no effect and ±100 for the full control effect
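Hydroperoxide product was detected by ferrous iron/xylenol orange as the 573 to 405 nm absorbance ratio. Arachidonic acid at 40 uM (final) was turned over for 30 min at room temperature by 150 nM human 12hLO, pH 7.0 Hepes buffer, after 15 min compound preincubation.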
Starred values were filed as active, the others as inactive; ? = inconclusive; nt = no result given; [ ] = another dose, or the depositor's remark. Calls follow the shape of the dose curve; as a rule, active = well fitted curve in the direction sought with a large enough effect; inconclusive = small, poorly fitted or top-dose-only effect, or another doubt; inactive = no such curve, though single readings can be large; an effect the other way counts as inactive or inconclusive. Potency is read from the fitted curve at half-maximal effect.

SMILES | HP1b chromo inh | PLK1 PBD inh | BAZ2B block | G9a block | JMJD2A Tudor | 12-LOX inh
Cc1cccc(OCC(=O)N2CCN(C(=O)CCC3CCCC3)CC2)c1 | 38% | -2% | -2% | -40% | -8% | -1%
Cc1ccc(C(C)n2cc(C(=O)NCc3cccnc3)nn2)cc1 (stereo not given) | 33% | 1% | ? | 23% | -19% | -7%
COc1ccc(-c2cccc(-c3nc4ccc(Cl)cn4c3NC3CCCCC3)c2)cc1 | 18% | 0% | nt | nt | -34% | 7.1µM*
CCn1c(SCC(N)=O)nnc1-c1ccc(OC)c(OC)c1 | 8% | -7% | nt | 11%[59 µM] | -20% | 0%
CCc1nc(N)c(C#N)c(-c2ccc(Br)s2)c1C | nt | nt | nt | nt | nt | -55%
Cc1ccc(C(=O)Oc2oc(-c3ccco3)nc2C=Nc2ccccc2)cc1 | nt | nt | -5%[57.1 µM] | 28µM* | nt | nt
COc1cccc(OC)c1C(=O)Nc1ccc2c(c1)CCCN2S(=O)(=O)c1ccc(C)cc1 | 4% | 11µM* | -9% | -9%[0.501 µM] | ? | -9%
Cc1ccc(-c2nnc(SCc3ccccc3F)o2)cc1 | 77% | 21µM* | 189% | 2%[12.7 µM] | 72% | -12%
O=C(NCCN1CCCC1)C1CCN(c2nnc(-n3cccc3)s2)CC1 | nt | nt | nt | nt | nt | 3%
Cc1c(Cl)cccc1Nc1nc(NCCO)c2ccccc2n1 | 16% | -7% | -16% | 79µM* | -15% | ?
C#CCOCCOCCOCCNc1nc(N2CCN(C(=O)[C@H]([C@@H](C)CC)n3cc([C@@H](N)CO)nn3)CC2)nc(N2CCN(C(=O)[C@H]([C@@H](C)CC)n3cc([C@@H](N)CO)nn3)CC2)n1 | nt | nt | 22µM* | -4%[12.7 µM] | nt | nt
CCc1ccc(S(=O)(=O)Nc2ccccn2)cc1 | 47% | ? | 10% | nt | -6% | 2%
Cc1c(O)ccc(/C(Cc2ccc3ccccc3n2)=N\O)c1O | 10% | 0% | ? | 3%[12.7 µM] | -31% | -13%
CC(=O)c1cccc(Nc2ccc3cc(S(=O)(=O)N4CCCC4)ccc3n2)c1 | 55% | nt | 3% | ? | 1% | 12%
O=C(c1cccc(N2C(=O)C3CC=CCC3C2=O)c1)N1CCCCCC1 (stereo not given) | 12% | -8% | 1% | 9%[59 µM] | -25% | -16%
CCc1nc2c(OCC(=O)c3ccc(Cl)cc3Cl)cccn2c1N(C=O)Cc1ccccc1 | nt | -21% | nt | nt | nt | 14µM*
C/C(CCC12CC3CC(CC(C3)C1)C2)=N\NC(N)=S | -12% | -13% | ? | -6% | ? | 10µM*
O=C(Nc1ccc2n(c1=O)C[C@H]1C[C@@H]2CN(C(=O)COc2ccccc2)C1)c1ccccc1 | nt | nt | nt | nt | nt | 6%
O=C(N/N=C/c1cc(Cl)cc([N+](=O)[O-])c1O)c1cc(-c2ccccn2)nc2ccccc12 | ? | ? | ? | -6%[12.7 µM] | 45µM* | -14%
Cc1nnc(NC(=O)CCN2C(=O)/C(=C\c3ccccc3)SC2=S)s1 | 52% | -3% | 2% | 79µM* | -4% | -4%
Cc1ccc2nc3[nH]c(=O)[nH]c(=O)c3c(N)c2c1 | -1%[57 µM] | 0% | nt | nt | -21% | ?
O=C(NNC(=O)c1cccnc1)NC1CCCCC1 | 24% | -8% | 4% | -24% | -8% | -19%
O=C(NCc1ccccn1)C1CC(=O)N(C2CCCC2)C1 (stereo not given) | 22% | -1% | nt | nt | 79µM* | 4%[57.4 µM]
CCOc1ccccc1C(=O)NC1CC2CCCC(C1)N2C1CC1 (stereo not given) | 31% | -4% | 9% | ? | -5% | 0%
CC1CC(C)CN(CC(=O)Nc2ccc3c(c2)OCCO3)C1 (stereo not given) | ? | -13% | 79µM* | -43%[12.7 µM] | 0.89µM* | ?
COc1ccc(NC(=O)c2c(NC(=O)c3cccc(C)c3)sc3c2CCCC3)cc1 | 32% | nt | 3% | ? | 2% | ?
Cc1cc(C)nc(NC(=O)c2ccc(Br)cc2)n1 | -9% | 3% | -10% | ? | -10% | 0%
